This passage reports INHIBITION results from ChEMBL document CHEMBL4513216, “Probing the Open Global Health Chemical Diversity Library for Multistage-Active Starting Points for Next-Generation Antimalarials” (ACS Infect Dis, 2020).

Out of some 69,000 compounds screened, about 8,600 (12%) showed an effect of 50% or more. The full list was thinned out, with strong results kept by preference.

For the assay, the system named is Plasmodium berghei. The experiment in a line: Screen against P. berghei liver stage (PbLuc), transformed with Luciferase, at 10uM. To be noted: tested at 10 uM. The format is functional, HepG2.
Take `C[C@H]1CCCCN1CCCNc1nccc(-c2c[nH][nH]c2=O)n1`: the INHIBITION is recorded as 23.4%.
Next, `COc1ccc(CN2C[C@@H]3OCCN(CCN4CCCC4)[C@@H]3C2)cc1`: 82.3%.
In the case of `Cn1cc(CN2CCCC(CCc3ccc(F)cc3F)C2)cn1` (configuration not stated) it was 43%; in that of `c1ccc(-c2nc3c(c(NCCn4cccc4)n2)CCNCC3)nc1`, 66.5%; in that of `O=C(c1cc(Cn2ccc3ccccc32)[nH]n1)N1CCOCC1`, 16.2%.
Next, `Cc1ccc(NC2CCCN(Cc3ccc(Cl)cc3)C2)nn1` (configuration not stated): -20%.
As for `O=C(NCCc1ccccc1)NCCN1CCC(c2cccs2)CC1`, the INHIBITION is reported as 38%.
Next, `CCOc1cc(Cl)ccc1CNC(=O)N(C)CC(C)(C)O`: 25.2%; `CN(C)C[C@@H]1C[C@@H]2CN(Cc3nccn3C)CC[C@@H]2N1CC1CC1`: 51.2%.
For `Cc1cnn(CCCNC(=O)NCCS(=O)(=O)Nc2ccccc2)c1`, the INHIBITION is given as -4.4%.
In the case of `CCNC(=O)C1(Cc2cc(-c3ccccc3)no2)CCCN(C(C)C)C1` (configuration not stated) it was 4.41%; in that of `CCC(NC(=O)C1CC1)c1ccccc1OCC(=O)N1CCCC1` (configuration not stated), 9.47%.
Next, `O=C(c1ncc(F)cc1F)N1CCC(c2ncc[nH]2)CC1`: 29.4%; `Cc1ccsc1CN(Cc1ncccc1C(=O)O)C1CC1`: 31.9%; `Cc1nnc2n1CCN(Cc1csc(COc3ccccc3)n1)C2`: -0.113%.
Next, `Cc1cc(CN2CCN(C(=O)NCc3ccoc3)CC2)no1`: -7.35%; `Cc1cc(S(C)(=O)=O)c(C)c(S(=O)(=O)N2CCCC(C)C2)c1` (configuration not stated): 63%; `Cc1nc(CN2CCC3(CCCN(Cc4ccoc4)C3)C2=O)cs1` (configuration not stated): -5.31%.
As for `Cc1noc(-c2ccc(N(C)Cc3nccs3)nc2)n1`, the INHIBITION is given as 1.79%.
In the case of `CCN(CC)C(=O)N1CCN(C2=NCC(C)S2)CC1` (configuration not stated) it was 65.7%.
Next, `O=C(CCc1ccccn1)NC1CCCN(C2Cc3ccccc3C2)C1` (configuration not stated): 51.1%; `COc1cccc(S(=O)(=O)CCNC2CCc3ncnn3C2)c1` (configuration not stated): 41.2%; `COc1cccc2c1OCC(Cc1cc(C(=O)N3CCCC3)ccn1)C2` (configuration not stated): 57.2%.
For the compound `CC(=O)N(CCc1nc(-c2cc(C(N)=O)co2)cs1)C(C)C`, the INHIBITION was -49.3%.
In the case of `Cn1cnnc1-c1ccnc(NCc2ccccc2)c1` it was 57.7%; in that of `c1ccc(N2CCC3(COCCN(c4ncccn4)C3)C2)nc1` (configuration not stated), 38.5%.
In the case of `CN(Cc1cc(C(C)(C)C)n[nH]1)C(=O)c1ccccc1C1CCNC1` (configuration not stated), the INHIBITION was -23.2%.
In the case of `CNC(=O)[C@H]1CC[C@@H]2[C@@H](CCN2c2ncccn2)O1` it was 47.5%.
Next, `O=C(NCCCn1ccnc1)N1CCCC1c1ccncc1` (configuration not stated): 37%; `Cc1ccc2nc(C(=O)N3C[C@@H](C(=O)O)[C@H](c4cccnc4)C3)cn2c1`: -10.1%; `COc1ncccc1N(C)C(=O)Cn1cc(-c2ccccc2)nn1`: 4.34%.
In the case of `CN(C)C1COC2(CCN(C(=O)c3cccc(Cl)c3)CC2)C1` (configuration not stated) it was -9.74%.
Turning to `Cc1cc(NC(C)c2nncn2C2CCCC2)n2nc(C)cc2n1` (configuration not stated), the INHIBITION came to 35.8%.
Next, `CCN(CC)C(=O)Cn1cc(-c2nc(C(C)C)no2)nn1`: -18.1%; `CCN(CC)S(=O)(=O)CC(=O)N1CCc2ccc(F)cc21`: 67.4%.
As for `CN(C)c1ncc(CN2CCC(c3nnsc3S(C)(=O)=O)CC2)cn1`, the INHIBITION is reported as 51.2%.
With `CCc1noc(Cn2c(=O)c3c(C(F)(F)F)cc(C)nc3n2C)n1`, the INHIBITION was -7.93%.
In the case of `COCC(=O)N1CCCC1c1csc(Nc2cnccn2)n1` (configuration not stated) it was 44.1%.
Turning to `CN(CC(=O)N1CCCC1Cn1cccn1)Cc1ccccc1` (configuration not stated), the INHIBITION was determined as 48.2%.
On to `NC(=O)CCn1cc(CNCc2csc(N)n2)c2ccccc21`, for which the INHIBITION worked out at 60.9%.
In the case of `Cn1ncc2c(=O)[nH]c(CN(Cc3ccco3)C3CC3)nc21` it was 47%.
Take `CCOc1ccc(Cl)cc1C1CCCN1` (configuration not stated): the INHIBITION is reported as 18.2%.
Next, `CC(=O)N1CCCC(Cc2nccn2C)C1` (configuration not stated): 5.56%.
As for `CCn1cc(CNc2ccc(Br)c(OC)c2)cn1`, the INHIBITION was determined as 32%.
In the case of `COC(=O)[C@H]1C[C@@H](O)CCN1S(=O)(=O)c1ccc(F)cc1F` it was 34.2%; in that of `Cc1nc2ccccc2n1Cc1cc(C(=O)N2C[C@@H](C)O[C@@H](C)C2)no1`, 74%.
Next, `Cn1cc(N2CC3(CCN(CC4CCC4)CC3)OCC2=O)cn1`: 42.5%; `CNC(=O)CCN(C)CC1(c2ccc(Br)cc2)CC1`: -0.532%.
In the case of `CCc1ccc(C(=O)O)cc1S(=O)(=O)Nc1ccc(=O)n(C)c1` it was 9.16%.
Regarding `C[C@@H]1CN(C(=O)c2cc(Cn3cnc4ccccc43)on2)C[C@H](C)O1`, the INHIBITION was determined as 30.5%.
Next, `Cc1ccc(C(=O)N2CCCC(c3nncn3C)C2)c(C)c1` (configuration not stated): 45.1%; `Cc1cc(N2CCC(NS(C)(=O)=O)CC2)nc(C(C)C)n1`: 49%.
For `O=C(c1cnco1)N1CCCC(Cc2cccc3ncccc23)C1` (configuration not stated), the INHIBITION amounted to 51.2%.
In the case of `COc1ccc(CN2CCN(C(C)c3nc(C4CC4)no3)CC2)cc1` (configuration not stated) it was 40.3%.
In the case of `CC(C)Oc1cccc(CNC(=O)N2CCC(N3CC=CC3)C2)c1` (configuration not stated) it was 16.1%.
In the case of `CCOc1ncccc1NC(=O)N1CCCCCC1` it was 22.3%; in that of `CN1CCN(c2ccc(F)cc2NC(=O)NCC[S+](C)[O-])CC1` (configuration not stated), -33%; in that of `CCN(CC(C)C#N)C(=O)CNc1ccc(F)c(C)c1` (configuration not stated), -48.4%.
Turning to `CNC(=O)NC(=O)C(C)N1CCN(C2CCCC2)CC1` (configuration not stated), the INHIBITION turned out to be 28.7%.
In the case of `CN1C(=O)CCc2cc(NC(=O)C3CC(=O)N(CC4CC4)C3)ccc21` (configuration not stated) it was -5.57%; in that of `c1coc(-c2nc(CNC3CCC4(CCNCC4)CC3)no2)c1`, 33.1%; in that of `Cc1nc(CCNC2CCN(Cc3ccccc3)C2)sc1C` (configuration not stated), 40.5%.
Next, `CCc1nnc(C(C)N2CCN(CCC(C)(C)C)CC2)o1` (configuration not stated): 62.4%; `CC1CN(Cc2nnsc2Cl)CCN1c1nccs1` (configuration not stated): 20.2%; `COCCN1CCC(NCc2cc(F)ccc2F)C1` (configuration not stated): -14%.
Next, `CCc1ccc(CN(CCCn2ccnc2)Cc2ccc(C)s2)o1`: 52.3%; `COc1cc(C2SCC(=O)Nc3n[nH]cc32)cc(OC)c1O` (configuration not stated): 60.7%; `CC(=O)N1CCC2(C=C(C(=O)NC3CC3)c3ccccc32)CC1`: -25.8%.
As for `CC(C)c1cc(=O)[nH]c(-c2ccccc2CN2CCCCCC2)n1`, the INHIBITION is on record as 23.1%.
Consider `Cc1cccc(C(Nc2nccc(-c3ccc(C)nc3C)n2)C2CC2)n1` (configuration not stated), for which the INHIBITION was -11.2%.
In the case of `CCc1cc(C(F)(F)F)n2nc(C3CCCN3C3CCSCC3)cc2n1` (configuration not stated) it was 18.95%; in that of `Cc1ccnc(C(Nc2nccc(-c3ccc(C)nc3C)n2)C2CC2)c1` (configuration not stated), 41.3%.
